Reference: article PMC13494018

B1: design_609_7ee6ce64-4629-41e8-bcb4-ba0da017284d_2409_dldesign_0_cycle1_af2pred (protein)
chain: SMEEEELRKKADEVAEKAAKIAEEADPELGKKFRERAEKAKKDPVDAYAYYVAQAAKSGGIILEKLGKEEEGKKLKELGKELEKALEE
B2: design_609_7ee6ce64-4629-41e8-bcb4-ba0da017284d_2287_dldesign_0_cycle1_af2pred (protein)
chain: SDLEATELQIKAARLVAEAKRALAELTPEEGLARAKELFAEAEKAVKAAAKLLSPEAGKALVAALKERSAAILAEAEKAAAA
B3: design_609_7ee6ce64-4629-41e8-bcb4-ba0da017284d_2421_dldesign_0_cycle1_af2pred (protein)
chain: AAKEEVEKKAEEVIKKLKEIGEKDPNAKELTDDLIKTLKKEVEKYKDDPEKAKKAVDKAEKTADSLEEAVKY
B4: design_609_7ee6ce64-4629-41e8-bcb4-ba0da017284d_2040_dldesign_0_cycle1_af2pred (protein)
chain: EEEEKEKKAKELEKEAVKHREEAFDKIAEGKLEEAKELAEKIRELAKKLEELGEEAKPLADRARKGARAVERLIEAAE
B5: design_609_7ee6ce64-4629-41e8-bcb4-ba0da017284d_2306_dldesign_0_cycle1_af2pred (protein)
chain: LSENEKLKKAADYTSKAAKLAAEAAKKYKLPPEAVKKAQEAINLLFSSTDKETAEKAVELAKEAAKYMPESVAKKFLELVEKAAEYWS
B6: design_609_7ee6ce64-4629-41e8-bcb4-ba0da017284d_2406_dldesign_0_cycle1_af2pred (protein)
chain: ETEKKIKYLKEALYYLHLAIESAKLGSPPEAARRFVEIGIKKALEGDEEVGKELEKLLKELSPEEAAEAGAKLVEERIKELE
B7: design_609_7ee6ce64-4629-41e8-bcb4-ba0da017284d_2085_dldesign_0_cycle1_af2pred (protein)
chain: LEEKLKELRALAKEAAEKAKEEGATKTANLLLKGVEASPLKAVGYVLVAADLLKASEKLKPWAEKLEKAAEEV
B8: design_609_7ee6ce64-4629-41e8-bcb4-ba0da017284d_2350_dldesign_0_cycle1_af2pred (protein)
chain: SEKKLKAQKEALKLVEEVAKYAEEDPETAPKFGKEKAEEAYKYALELGLSEEEAEKLRKTTLRLVEAEIRGAKLVAEKRKKALE
B9: design_609_7ee6ce64-4629-41e8-bcb4-ba0da017284d_2471_dldesign_0_cycle1_af2pred (protein)
chain: MEALKARGDLDVVADQATQIAKLAAEHPELAELGKRAAELAARAKAAQAGDPEETIKKAKELRAERRELVAETKKRLAAL
B10: design_609_7ee6ce64-4629-41e8-bcb4-ba0da017284d_2235_dldesign_0_cycle1_af2pred (protein)
chain: MKAKEEAEKKVEEVVEKGEKKVEEMKGLTAEEAEKVRNEIILEGQEVAAEAKKVDPEVGKKGFEKFRKVGEKAEKAVEEVK
B11: design_609_7ee6ce64-4629-41e8-bcb4-ba0da017284d_2408_dldesign_0_cycle1_af2pred (protein)
chain: SSAAEEAAKKVEETAKKIKEEGLPEEEAKKLLSEALLLVADHDSPELAERALKAFEELSKYYPGAAKAAKILKRRLEALKKN
B12: design_609_7ee6ce64-4629-41e8-bcb4-ba0da017284d_2438_dldesign_0_cycle1_af2pred (protein)
chain: MKEEMIKEAKKLMEEGKKKFEEAVKLPASEAAEASKLMHEGHELLTEAAWLAKKAGDEELAKEAKKARKEAVKKGKEAQAASAAA

molecular target: VTCN1, Q7Z7D3
Sequence (Q7Z7D3 whole entry): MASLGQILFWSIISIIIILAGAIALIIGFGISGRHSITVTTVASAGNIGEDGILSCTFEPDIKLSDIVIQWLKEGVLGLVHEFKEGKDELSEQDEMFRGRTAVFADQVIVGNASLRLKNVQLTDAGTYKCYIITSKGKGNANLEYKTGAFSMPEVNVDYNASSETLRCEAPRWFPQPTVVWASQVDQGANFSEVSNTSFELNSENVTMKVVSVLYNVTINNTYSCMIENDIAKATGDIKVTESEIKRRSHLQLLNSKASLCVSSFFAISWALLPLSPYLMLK

Binding in a display sort, inactive:
B1 not found, B2 not found, B3 not found, B4 not found, B5 not found, B6 not found, B7 not found, B8 not found, B9 not found, B10 not found, B11 not found, B12 not found
